# Reference: PubChem BioAssay (NCATS)
# Results filed as inconclusive are left out. A call without a number means that no potency is given here. A number with no mark means an inactive call. Calls of active or inactive are those of the source. Calls follow the shape of the dose curve; as a rule, active = well fitted inhibition curve with a large enough effect; inconclusive = small, poorly fitted or top-dose-only effect; inactive = flat fitted curve, though single readings scatter.
# Key:
# [1] = qHTS to identify inhibitors of the type 1 interferon - major histocompatibility complex class I in skeletal muscle: primary screen against the NCATS Pharmaceutical Collection (AID 1347407);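 also: luminescence of HiBiT knocked into endogenous HLA-B as interferon-induced MHC class I level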; also: potency is read from the fitted curve at half-maximal effect
# How it was run: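 Immortalized human myoblasts (C25cl48) with HiBiT knocked into endogenous HLA-B*08:01 were stimulated with 4 ng/ml IFN-beta and treated with compounds (8-point, 1:5, top 46 uM final) for 24 h at 37 C; HiBiT lytic luminescence read.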
# [2] = qHTS to identify inhibitors of the type 1 interferon - major histocompatibility complex class I in skeletal muscle: primary screen against the NCATS LOPAC collection (AID 1347405);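 also: lytic HiBiT luminescence reporting HLA-B protein level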; also: potency is read from the fitted curve at half-maximal effect
# How it was run: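 CRISPR-engineered immortalized human myoblasts (C25cl48) with HiBiT fused to endogenous HLA-B*08:01, stimulated with 4 ng/ml IFN-beta. LOPAC compounds tested as a 7-point 1:4.3 titration (top 46 uM final), 24 h at 37 C; lytic HiBiT luminescence read.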
# [3] = molecular target: Lysine-specific demethylase 5B (Homo sapiens) (UniProt Q9UGL1); assay: Optimization screen for KDM5B Histone Demethylases FDH coupled qHTS against the LOPAC library (AID 1347166)
# Chain of Lysine-specific demethylase 5B (Homo sapiens) (Q9UGL1 whole entry, looked up): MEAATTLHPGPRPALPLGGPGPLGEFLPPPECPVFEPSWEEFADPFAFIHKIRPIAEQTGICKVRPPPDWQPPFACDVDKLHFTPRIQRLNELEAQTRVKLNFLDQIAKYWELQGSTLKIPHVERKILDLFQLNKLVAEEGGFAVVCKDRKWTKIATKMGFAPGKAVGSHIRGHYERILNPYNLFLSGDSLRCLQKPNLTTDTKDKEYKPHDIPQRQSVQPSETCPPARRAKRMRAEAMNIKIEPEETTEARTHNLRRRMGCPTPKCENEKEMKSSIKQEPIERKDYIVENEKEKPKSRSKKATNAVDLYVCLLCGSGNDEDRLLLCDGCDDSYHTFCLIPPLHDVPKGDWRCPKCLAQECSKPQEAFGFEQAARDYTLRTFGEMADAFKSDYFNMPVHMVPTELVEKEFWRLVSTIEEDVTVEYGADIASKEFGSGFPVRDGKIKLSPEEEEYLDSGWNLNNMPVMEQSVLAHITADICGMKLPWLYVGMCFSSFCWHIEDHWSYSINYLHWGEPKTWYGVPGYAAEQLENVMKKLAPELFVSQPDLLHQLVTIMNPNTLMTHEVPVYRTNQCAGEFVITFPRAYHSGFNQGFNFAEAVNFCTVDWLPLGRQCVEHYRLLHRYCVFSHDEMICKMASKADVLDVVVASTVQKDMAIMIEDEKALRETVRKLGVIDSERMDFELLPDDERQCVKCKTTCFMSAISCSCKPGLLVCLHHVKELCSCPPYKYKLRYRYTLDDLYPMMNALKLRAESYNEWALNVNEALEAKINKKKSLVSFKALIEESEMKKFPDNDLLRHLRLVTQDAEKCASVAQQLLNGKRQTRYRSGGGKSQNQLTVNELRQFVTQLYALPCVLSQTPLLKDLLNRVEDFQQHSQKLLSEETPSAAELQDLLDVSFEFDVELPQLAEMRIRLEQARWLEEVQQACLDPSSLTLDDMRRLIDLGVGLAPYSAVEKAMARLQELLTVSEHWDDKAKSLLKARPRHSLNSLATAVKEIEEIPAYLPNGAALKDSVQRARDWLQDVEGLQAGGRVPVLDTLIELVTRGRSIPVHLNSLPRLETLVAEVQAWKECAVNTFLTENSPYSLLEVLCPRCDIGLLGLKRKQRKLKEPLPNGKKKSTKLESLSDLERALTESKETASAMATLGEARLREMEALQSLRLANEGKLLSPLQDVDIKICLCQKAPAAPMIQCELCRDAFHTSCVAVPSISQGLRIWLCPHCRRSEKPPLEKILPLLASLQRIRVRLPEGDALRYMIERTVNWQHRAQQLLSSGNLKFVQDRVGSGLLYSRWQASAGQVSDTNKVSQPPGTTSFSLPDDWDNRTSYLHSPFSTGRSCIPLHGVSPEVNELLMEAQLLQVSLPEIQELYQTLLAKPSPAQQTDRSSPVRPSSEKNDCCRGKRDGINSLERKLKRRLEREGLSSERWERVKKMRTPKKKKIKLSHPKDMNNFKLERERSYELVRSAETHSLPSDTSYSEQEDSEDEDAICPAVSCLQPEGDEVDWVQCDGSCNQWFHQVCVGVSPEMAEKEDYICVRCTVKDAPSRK
# How it was run: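 KDM5BDeltaAP (200nM final) preincubated 10 min with compound, then 12.5uM H3K4Me3, 25uM a-ketoglutarate, ascorbate, Fe(II), NAD+ and FDH added; 50mM HEPES pH 7.5, 0.01% Tween-20. NADH fluorescence (340/450 nm) change over 30 min, room temperature.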
smiles,measurement,setting,value
NCC(=O)CCC(=O)O,Potency,[1],inactive
C=Cc1c(C)c2cc3[nH]c(cc4nc(cc5nc(cc1[nH]2)C(C)=C5CCC(=O)O)C(CCC(=O)O)=C4C)c(C)c3C=C,Potency,[2],inactive
same,Potency,[1],inactive
CNCC(O)c1ccc(O)c(O)c1 (configuration not stated),Potency,[2],inactive
same,Potency,[1],inactive
NCCNCCNCCN,Potency,[1],inactive
CNCCC(Oc1ccc(C(F)(F)F)cc1)c1ccccc1 (configuration not stated),outcome,[3],inactive
same,Potency,[1],inactive
C[C@H]1O[C@@H](n2cc(F)c(=O)[nH]c2=O)[C@H](O)[C@@H]1O,Potency,[2],inactive
same,Potency,[1],inactive
O=C1NC(=O)[C@@]2(CCOc3ccc(F)cc32)N1,Potency,[2],inactive
same,Potency,[1],inactive
CC1=C(CC(=O)O)c2cc(F)ccc2/C1=C\c1ccc(S(C)=O)cc1 (configuration not stated),Potency,[2],inactive
same,Potency,[1],inactive
O=C(O)COc1nn(Cc2ccccc2)c2ccccc12,Potency,[1],inactive
Cc1cccc(C)c1NC(=O)CN(CC(=O)O)CC(=O)O,Potency,[1],inactive
C[C@@H]1CC[C@@]2(OC1)O[C@H]1C[C@H]3[C@@H]4CC[C@H]5C[C@@H](O)CC[C@]5(C)[C@H]4CC(=O)[C@]3(C)[C@H]1[C@@H]2C,"activity change, negative = inhibition",[1],-0.255% [at 3.83 µM]
OC[C@H]1O[C@@H](O[C@@H]2[C@@H](CO)O[C@](O)(CO)[C@H]2O)[C@H](O)[C@@H](O)[C@H]1O,Potency,[1],inactive
CCCCN(CCCC)CC(O)c1cc(Cl)cc2c1-c1ccc(Cl)cc1/C2=C/c1ccc(Cl)cc1 (configuration not stated),Potency,[2],inactive
same,Potency,[1],inactive
CCN(CC)CCNC(=O)c1c(C)[nH]c(/C=C2\C(=O)Nc3ccc(F)cc32)c1C,Potency,[2],10 µM (active)
same,Potency,[1],10.5 µM (active)
